According to ChEMBL document CHEMBL1201862, “PubChem BioAssay data set” (2004):
Out of some 400,000 compounds screened, about 2,100 (0.53%) were called active. Inconclusive results (about 14%) are left out. How the calls were made is not given here. This excerpt belongs to a sample that is enriched for actives.

target: Ataxin-2 (Homo sapiens) (UniProt Q99700); assay: qHTS for Inhibitors of ATXN expression.; format: functional
Sequence (Q99700 whole entry): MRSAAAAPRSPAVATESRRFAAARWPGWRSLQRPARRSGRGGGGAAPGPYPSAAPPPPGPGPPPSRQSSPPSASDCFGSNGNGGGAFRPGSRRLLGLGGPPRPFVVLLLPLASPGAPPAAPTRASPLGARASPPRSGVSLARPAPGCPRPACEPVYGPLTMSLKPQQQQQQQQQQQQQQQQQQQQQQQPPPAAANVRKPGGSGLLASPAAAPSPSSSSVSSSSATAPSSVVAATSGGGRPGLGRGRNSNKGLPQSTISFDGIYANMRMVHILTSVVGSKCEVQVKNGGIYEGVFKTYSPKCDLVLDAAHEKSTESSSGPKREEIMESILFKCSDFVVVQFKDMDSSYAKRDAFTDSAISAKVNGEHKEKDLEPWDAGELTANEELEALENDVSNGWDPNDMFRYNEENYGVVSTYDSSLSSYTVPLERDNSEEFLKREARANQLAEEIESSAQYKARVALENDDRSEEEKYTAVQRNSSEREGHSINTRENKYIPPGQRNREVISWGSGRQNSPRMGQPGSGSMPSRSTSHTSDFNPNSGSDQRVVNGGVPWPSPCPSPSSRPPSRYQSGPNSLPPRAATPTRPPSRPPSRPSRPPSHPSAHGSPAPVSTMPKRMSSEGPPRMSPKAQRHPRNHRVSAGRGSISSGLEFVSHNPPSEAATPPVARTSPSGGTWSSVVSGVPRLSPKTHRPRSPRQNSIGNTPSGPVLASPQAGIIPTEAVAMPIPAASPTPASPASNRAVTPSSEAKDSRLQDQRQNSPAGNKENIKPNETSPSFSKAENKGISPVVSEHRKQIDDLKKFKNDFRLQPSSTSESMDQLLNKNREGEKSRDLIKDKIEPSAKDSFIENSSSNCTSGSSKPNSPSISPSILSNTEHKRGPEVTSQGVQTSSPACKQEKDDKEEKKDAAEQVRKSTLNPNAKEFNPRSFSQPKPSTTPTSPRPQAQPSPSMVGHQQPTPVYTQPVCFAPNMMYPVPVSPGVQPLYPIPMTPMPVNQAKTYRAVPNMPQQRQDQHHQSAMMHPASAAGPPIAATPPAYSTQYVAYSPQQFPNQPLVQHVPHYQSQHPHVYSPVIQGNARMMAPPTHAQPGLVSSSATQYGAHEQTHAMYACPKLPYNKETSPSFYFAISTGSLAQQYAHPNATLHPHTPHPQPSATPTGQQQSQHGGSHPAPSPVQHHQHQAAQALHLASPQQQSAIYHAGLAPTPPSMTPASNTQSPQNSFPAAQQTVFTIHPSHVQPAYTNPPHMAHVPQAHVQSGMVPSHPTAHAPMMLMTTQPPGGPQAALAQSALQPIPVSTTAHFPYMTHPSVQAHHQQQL

| SMILES | Potency |
| --- | --- |
| COc1ccc2nc(-c3ccco3)c(-c3ccco3)nc2c1 | inactive |
| Cc1nc(SCc2ccccc2)nc2c1CCC2 | inactive |
| COc1ccc(-c2cc(C(F)F)n3ncc(C(=O)Nc4cc(C)on4)c3n2)cc1 | inactive |
| Cc1ccc(C(=O)NC(=S)NCc2ccccc2)cc1Br | inactive |
| CCC(=O)Oc1c(C(=O)CC)cc2c(C)cc(=O)oc2c1C | inactive |
| COc1ccc(-c2csc(/C(C#N)=C/Nc3cc4oc5ccccc5c4cc3OC)n2)cc1 | inactive |
| CCC[C@H](CN[C@@H](CNC)[C@H](C)CC)NCCc1cc(C(F)(F)F)cc(C(F)(F)F)c1 | 25.1 µM (active) |
| COc1ccc(/C=c2\s/c(=C(/C#N)C(=O)NCc3ccco3)n(-c3ccccc3)c2=O)cc1 | inactive |
| CCOc1cc(Br)c(C(C)NC(=O)c2cccnc2)cc1OCC (configuration not stated) | inactive |
| CCCCn1c(SCCN2CCCCC2)nc2c1c(=O)n(C)c(=O)n2C | inactive |
| O=C(CN1C(=O)NC2(CCCC2)C1=O)Oc1ccc2ccc(=O)oc2c1 | inactive |
| CC(C)(C)c1ccc(/C=C2\Oc3c(ccc(O)c3CN3CCN(CCO)CC3)C2=O)cc1 | inactive |
| COc1ccc(Cl)cc1NC(=O)CN(C)C1CCS(=O)(=O)C1 (configuration not stated) | inactive |
| CCCCN(C)CCCNC(=O)C1CCN(c2nc3ccc(CC)cc3s2)CC1 | 28.2 µM (active) |
| C#CCOCCOCCOCCNc1nc(N2CCN(C(=O)CCCCCCCCCCNC(=O)Cn3cc(CCCCCN)nn3)CC2)nc(N2CCN(C(=O)CCCCCCCCCCNC(=O)[C@@H]([C@H](C)O)n3cc(C)nn3)CC2)n1 | 28.2 µM (active) |
| CN(Cc1ccsc1)C(=O)CCc1nnc(CCCc2ccccc2)o1 | inactive |
| Cc1c(CCC(=O)NC2CC2)c(=O)oc2cc(O)ccc12 | inactive |
| COC(=O)c1ccc2nc(C3CCCCC3)c(CC(C)(C)C)n2c1 | 39.8 µM (active) |
| COc1ccccc1Nc1nn2c(=O)c3ccc(C(=O)NCCC4=CCCCC4)cc3nc2s1 | 6.31 µM (active) |

| SMILES | Potency |
| --- | --- |
| CCc1cc(=O)oc2c(CN3CCN(C)CC3)c(O)c(Cl)cc12 | inactive |
| CC(=O)c1ccc(N2CCN(C(=O)COc3ccc4ccccc4c3)CC2)cc1 | inactive |
| COC(=O)[C@H](Cc1ccccc1)NC(=O)NCc1ccccc1 | inactive |
| Cc1ccc(S(=O)(=O)N2CCCc3cc(NS(=O)(=O)c4ccc(F)cc4)ccc32)cc1 | 39.8 µM (active) |
| CC[C@H](CO)Oc1cc(NCc2cccc(N)c2)c2ncn(C(C)C)c2c1 | 31.6 µM (active) |
| CSc1nn(Cc2ccc(Cl)cc2)c(N(C(C)=O)C(C)=O)c1S(=O)(=O)c1ccccc1 | 25.1 µM (active) |
| COc1ccc(CCNc2ncnc3c2cnn3-c2cc(Cl)ccc2C)cc1 | 22.4 µM (active) |
| Cc1ccc(CN2C(=O)C(=O)c3cc(Br)cc(C)c32)cc1 | 39.8 µM (active) |
| Cc1oc(-c2ccccc2F)nc1C[S+]([O-])CC(=O)NCc1ccc(F)cc1 (configuration not stated) | inactive |
| O=C(Nc1ccc(N2CCOCC2)c(Cl)c1)c1cc2ccccc2o1 | 39.8 µM (active) |
| N=C(N)Nc1nc(-c2ccccc2)c2ccccc2n1 | 1.41 µM (active) |
| O=[N+]([O-])c1ccc(C2=CSC3=NCCN23)cc1 | inactive |
| CCOc1ccc2nc(NCCNC(=O)CC)c(C#N)cc2c1 | inactive |
| CN1CCC(N(C)C(S)=NCCc2ccccc2)CC1 | inactive |
| Cc1cc(C)cc(NC(=O)C2CCCN(C(=O)c3cnn(-c4ccccc4)c3-n3cccc3)C2)c1 (configuration not stated) | 20 µM (active) |
| Cc1ccc(N2C(=O)/C(=C\Nn3cnnc3)c3ccccc3C2=O)cc1 | inactive |
| O=C(N/N=C/c1cn(CCOc2ccccc2)c2ccccc12)c1ccncc1 | inactive |
| CC[C@@]1(c2ccccc2OC)ON(c2ccccc2C(F)(F)F)C1=O | 22.4 µM (active) |
| CC(=O)Nc1c(-c2ccccc2)nc2ccc(Cl)cn12 | inactive |

| SMILES | Potency |
| --- | --- |
| COc1cc(/C=C(/C#N)C(=O)NCCCc2ccccc2)ccc1OCC(=O)O | inactive |
| CCc1cccc(NC(=O)C2CCN(c3ncnc4sc(C)c(C)c34)CC2)c1 | 33.6 µM (active) |
| CC1CCc2c(sc3nc(-c4cc5ccccc5oc4=O)nc(Cl)c23)C1 (configuration not stated) | inactive |
| COc1cc(OC)nc(Nc2nc(C(N)Cc3ccc(Cl)cc3)cs2)n1 (configuration not stated) | 35.5 µM (active) |
| CC(C)(C)c1ccc(-n2nc(C#N)c(Cl)cc2=O)cc1 | 15.8 µM (active) |
| CCOC(=O)C(C(=O)c1ccccc1)C(c1ccccc1)c1nccc2ccccc12 (configuration not stated) | inactive |
| COc1cccc(-n2cnnc2SCC(=O)NC2CC2)c1 | inactive |
| CCOC(=O)c1c(-c2ccc(Cl)cc2)csc1NC(=O)CNCc1ccco1 | inactive |
| O=C(c1cnn(C(=O)c2ccco2)c1)c1ccccc1O | inactive |
| Cc1nc2scc(-c3ccccc3)c2c(=O)n1N=C1C=CC(=O)C=C1 | inactive |
| Clc1cccc(Nc2nc(-c3ccncc3)cs2)c1 | inactive |
| CC1CCC2C(=O)N(c3ccc(C(=O)Oc4cccc5cccnc45)cc3)C(=O)C2C1 (configuration not stated) | inactive |
| Cc1ccsc1/C=C1\Oc2cc(O)ccc2C1=O | inactive |
| Nc1ccc(-c2cc3ccccc3oc2=O)cc1 | inactive |
| CCCCNC(=O)C(C)N(CCN(C)C)C(=O)CCCN1C(=O)NC(c2ccc(Cl)cc2)C(C(=O)OCc2ccccc2)=C1C (configuration not stated) | 25.1 µM (active) |
| COc1ccc(/C=C2\CCC/C(=C\C=N\N(C)C)C2=O)cc1 | 11.2 µM (active) |
| COc1cc(C2C=C(c3cccs3)Nc3ncnn32)cc(OC)c1OC (configuration not stated) | inactive |
| O=C(N/N=C/c1ccc(-c2ccc([N+](=O)[O-])cc2)o1)C(O)c1ccccc1 (configuration not stated) | inactive |
| CN(C)c1ccc(/C=N/NC(=O)c2ccc(Cn3cc(Br)cn3)o2)cc1 | inactive |
